Screens deposited in PubChem by several laboratories.
This is a sample that favours compounds with a hit; in the whole collection about 2% have one here.
F-actin modifier: modifiers of F-actin cytoskeleton organization, primary screen, imaging, HUVEC, phalloidin staining, high-content imaging; 91,000 tested, 0.18% active; inhibition, % at 2 µM; HUVEC TNFa F-actin phalloidin imaging; AID 836, 2007;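 active = inhibition above the batch mean plus 3 SD and confirmed as a hit by visual image inspection, cut at about 30% in these data, passing the limit was not always enough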
TNFa cytotox: cytotoxicity in TNFa-stimulated HUVEC, primary screen, cytotoxicity control for VCAM1 expression modulator project, imaging, Hoechst nuclei count | HUVEC TNFalpha-stimulated, Hoechst cell count | cell count reduction, % at 2 µM | 93,000 tested, 0.17% active;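 active = cell count reduction exceeding the screen mean by over 5 SD, scaled to untreated wells per plate, cut at about 78% in these data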;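 note: cells counted after 24 h of TNF alpha exposure following the 1 h pretreatment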
PLAP activator: PLAP enzyme activators, biochemical, luminescence, HTS. Alkaline phosphatase, placental type (Homo sapiens), P05187. purified PLAP enzyme, luminescent substrate read-out; hits give high values. activation fold at 20 µM. 96,000 tested, 1.2% active. AID 696, 2007; in the data active = activation fold above about 2
Target sequence (P05187 whole entry, looked up): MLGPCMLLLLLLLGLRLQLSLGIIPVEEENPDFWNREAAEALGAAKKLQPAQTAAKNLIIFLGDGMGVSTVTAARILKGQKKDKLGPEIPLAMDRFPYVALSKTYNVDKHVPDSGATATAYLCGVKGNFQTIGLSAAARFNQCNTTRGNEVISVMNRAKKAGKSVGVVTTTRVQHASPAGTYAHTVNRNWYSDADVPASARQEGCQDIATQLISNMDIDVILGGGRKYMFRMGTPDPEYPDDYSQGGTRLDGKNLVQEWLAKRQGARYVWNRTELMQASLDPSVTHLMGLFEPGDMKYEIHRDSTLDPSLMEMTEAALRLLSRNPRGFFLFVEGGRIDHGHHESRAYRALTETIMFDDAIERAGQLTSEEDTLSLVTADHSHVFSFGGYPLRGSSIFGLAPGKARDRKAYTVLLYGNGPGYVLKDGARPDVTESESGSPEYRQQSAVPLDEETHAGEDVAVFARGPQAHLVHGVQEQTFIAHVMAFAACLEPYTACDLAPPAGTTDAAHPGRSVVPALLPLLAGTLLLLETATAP
VCAM1 TNFa inh: inhibitors of TNFa-induced VCAM1 expression, primary screen, imaging, HUVEC, TNFa stimulus, immunofluorescence; inhibition, % at 2 µM; 95,000 tested, 0.48% active; HUVEC TNFa-induced VCAM-1 immunofluorescence, high-content imaging;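 active = inhibition above the batch mean plus 3 SD, with images confirmed as a hit by eye, cut at about 37% in these data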;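 note: 0% = TNF-stimulated DMSO wells and 100% = unstimulated control wells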
E-sel TNF inh: E-selectin induction blockers in HUVEC – imaging, immunofluorescence, high content, primary screen; HUVEC TNFa-induced E-selectin immunofluorescence; AID 1246, 2008; 120,000 tested, 0.71% active; inhibition, % at 2 µM;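 active = inhibition above the batch mean plus 3 SD, and confirmed as a hit on visual image review, cut at about 43% in these data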;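 note: 0% = TNF-stimulated DMSO wells and 100% = unstimulated control wells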
* hit, by the source's call; . = no result given.

SMILES	F-actin modifier	TNFa cytotox	PLAP activator	VCAM1 TNFa inh	E-sel TNF inh
COc1ccc(CC(=O)OCc2cc3ccccc3[nH]c2=O)cc1	3	-27	1	4	-25
CCCOc1ccc(/C(O)=C2/C(=O)C(=O)N(CCOC)C2c2cccnc2)cc1 (centres undefined)	-26	80*	1.2	87*	-11
Cc1cccc(C(=O)NNC2=C(C(=O)C(F)(F)F)CCC2)c1O	17	-9	2.3*	-4	-2
Cc1cc(C)nc(NC2=NCC(=O)N2c2cccc(Cl)c2)n1	-1	-7	2.1*	-9	-24
CCN(c1ccc(OC)cc1)c1ncnc2nc[nH]c12	-7	3	1.7	0	.
CCOC(=O)c1cnc(-n2nc(C)cc2C)nc1N1CCOCC1	-27	74	1.2	92*	.
CC(=O)c1cccc(Nc2nc(-c3cccc([N+](=O)[O-])c3)cs2)c1	-6	-1	1.1	39*	-17
COc1cc(-c2nnc(COc3ccc4ccccc4c3)o2)cc(OC)c1OC	5	-24	1	-1	100*
CN(C)CCn1c(NC(=O)c2ccc(Cl)cc2)nc2ccccc21	4	-26	2.3*	24	.
COc1ccccc1NC(=O)C(=O)NNC(=O)c1ccco1	-6	-1	2.2*	-6	-49
COC(=O)c1ccccc1NC(=O)CSc1n[nH]c(CC(C)C)n1	4	2	2.4*	9	-3
COc1ccc(-n2c(O)cnc2Nc2nc(C)cc(C)n2)cc1OC	-8	-3	2.7*	1	-22
CCn1c(SCCC(=O)Nc2ccccc2)nnc1-c1ccc(OC)cc1	-2	14	1	10	22
CCOC(=O)C(NCc1ccc2c(c1)OCO2)(NC(=O)c1ccccc1)C(F)(F)F (centres undefined)	22	-4	0.9	8	-26
CCOC(=O)c1c(-c2cccs2)csc1NC(C)=O	-6	-12	.	10	3
CCCCn1c(CN(Cc2ccccc2)Cc2ccccc2)nc2c1c(=O)n(C)c(=O)n2C	15	-4	.	7	-23
CCOc1ccc(S(=O)(=O)NCc2ccccn2)cc1	-11	8	2*	17	6
O=c1ncn(-c2ccccc2C(F)(F)F)c2ncccc12	.	.	.	.	-9
COC(=O)C1=CNC=C(C(=O)OC)C1c1ccc(C(=O)OC)cc1	.	.	2*	.	-14
O=C(CCN1C(=O)/C(=C/c2cccc(Br)c2)SC1=S)NNC(=O)c1cccnc1	-2	-8	2.2*	6	-8
C=CCOc1ccc(/C(O)=C2\C(=O)C(=O)N(CCOC)C2c2cccnc2)cc1 (centres undefined)	0	-27	1.1	37	-18
Cc1cc(C)n(C(=O)/C(C#N)=N/Nc2cc(Cl)cc(Cl)c2)n1	.	.	.	.	-68
CCOC(=O)CCNCc1ccc(F)cc1	.	.	.	.	5
Cc1ccc2c(c1)-c1c(cnn1CC(=O)Nc1ccccc1N1CCN(C)CC1)CO2	.	.	1.5	.	-29
NC(=O)CSc1nnc(-c2cccs2)n1-c1ccccc1	3	-4	1	11	16
SMILES	F-actin modifier	TNFa cytotox	PLAP activator	VCAM1 TNFa inh	E-sel TNF inh
CC(=O)COc1ncn(-c2ccccc2)n1	-6	-11	1.1	12	10
CC(=O)c1cccc(NS(=O)(=O)N2CCCCC2)c1	1	9	1.1	20	81*
CSc1cccc(NC(=O)CN(C)S(=O)(=O)c2ccc(C)cc2)c1	-10	23	0.9	-24	8
Cc1ccc(OCC(=O)N2CCN(C(=O)Cc3ccccc3)CC2)cc1	71*	7	1.1	-11	5
Cn1nnc(NC(=O)c2ccccc2)n1	0	-18	.	-10	-29
Cc1cccnc1Nc1nc(-c2ccccn2)cs1	-4	73	1.1	94*	19
CC(=O)OC(C(=O)Nc1ccccc1C)C(OC(C)=O)C(OC(C)=O)C(OC(C)=O)C(=O)Nc1ccccc1C (centres undefined)	14	-32	.	-8	-11
O=C(CCN1C(=O)/C(=C/c2ccccc2)SC1=S)NNC(=O)c1cccnc1	.	.	.	.	9
COc1ccccc1N(CN1CCCC1=O)C(=O)COc1ccccc1	10	-19	0.9	-2	.
CCOC(=O)C1=C(SCC)c2cc3c(n2C1=O)CCCC3	30*	-16	.	1	-10
Cc1ccc(CSc2nnc(-c3ccncc3)n2CC2CCCO2)cc1 (centres undefined)	12	5	1	11	-7
CCOC(=O)CSc1nc(C2CC2)nc2ccccc12	48	5	1.1	-6	8
CC(=O)NCCn1c(SCc2ccc(C)cc2C)nc2ccccc2c1=O	5	-1	2.5*	-2	.
N=c1sccn1CC(=O)NCCc1ccc(Cl)cc1	0	0	1	-11	81*
CCCCC(C(=O)NC1CCCC1)N(Cc1ccco1)C(=O)Cn1nnc(-c2ccc(F)cc2)n1 (centres undefined)	11	-22	2.2*	10	0
Cc1ccc2[nH]c(-c3ccccc3)cc(=O)c2c1	-106	37	1.1	64*	.
Cc1[nH]nc2c1C(=O)CC(C)(C)C2	-9	-7	1.1	18	7
COc1ccc(CNC(=O)c2ccc(NC(=O)CC3SC(N4CCCCC4)=NC3=O)cc2)cc1 (centres undefined)	-31	-1	1.8	-2	77*
S=c1[nH]nc(-c2cccs2)n1/N=C/c1c(Cl)cccc1Cl	.	.	.	.	-32
COc1ccc(S(=O)(=O)NCc2ccccn2)cc1	4	-14	0.9	-5	-19
CCN(CC(=O)NCc1ccccn1)S(=O)(=O)c1ccc(Cl)cc1	6	79*	0.9	17	-2
O=C(NCC1c2ccccc2CCN1C(=O)CN1C(=O)c2ccccc2C1=O)C1CCCCC1 (centres undefined)	.	-10	1	21	18
CCCCN(C(=O)c1cc2ccccc2o1)c1c(N)n(CCC)c(=O)[nH]c1=O	.	.	.	.	-15
Cc1c(NC(=O)CN2CCN(c3cccc(Cl)c3)CC2)c(=O)n(-c2ccccc2)n1C	.	.	.	.	52
COc1cccc(C(C)NC(=O)c2c(F)cccc2Cl)c1 (centres undefined)	.	.	.	.	61*
SMILES	F-actin modifier	TNFa cytotox	PLAP activator	VCAM1 TNFa inh	E-sel TNF inh
CC(C)=C1SC(N2CCN(c3ccc(Cl)cc3)CC2)=NC1=O	.	.	.	.	5
COc1ccc(-n2c(N)c(C(=O)NCc3ccco3)c3nc4ccccc4nc32)cc1	-17	-13	1.2	0	24
COc1cccc(/C=N/Nc2nc(Nc3ccccc3)nc(-n3nc(C)cc3C)n2)c1O	2	34	2.3*	87*	22
CC1CCN(S(=O)(=O)c2ccc3c(c2)C(=NO)c2cc(S(=O)(=O)N4CCC(C)CC4)ccc2-3)CC1	-29	-7	1	10	.
CCOc1ccc(C2C(C#N)=C(N)SC(N)=C2C#N)cc1OC	.	.	1.9	.	1
COc1ccccc1NC(=O)COc1ccc(CO)cc1Cl	-9	-12	0.9	20	20
